Growth data for eight compounds are collected here from PubChem BioAssay (NCI).

Among the test systems are NCI-H23 lung; NCI-H226 lung; NCI-H322M lung; HOP-62 NSCLC; NCI-H460 lung; HOP-92 NSCLC; A549/ATCC NSCLC; 786-0 renal; COLO 205 colon; DU-145 prostate; K-562 leukemia; MALME-3M melanoma; MDA-MB-231 breast; RXF 393 renal; SF-268 CNS; SF-295 CNS; SF-539 CNS; UACC-257 melanoma; M14 melanoma.
Holding throughout (assay): NCI-60 one-dose screen, 48 h (100 = growth as untreated, 0 = no growth, -100 = all killed)
What all share (settings): 10 µM unless noted

This is part of a sample that, as a whole, favours compounds with a hit. Of some 83,000 tested, about 20% had one in any assay.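 96-well plates, one dose, 48 hours. Percent growth reported; active if below 10.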 A number with no mark means an inactive call. The source made the active and inactive calls.

As to `COc1cc(C2CC(c3ccc(C)cc3)=NN2C=O)ccc1OCCN(C)C` (configuration not stated), the growth in the experiment with NCI-H23 lung was 106%; with NCI-H226 lung, 86.4%; with NCI-H322M lung, 94.3%; in the experiment with HOP-62 NSCLC, 87.9%; in the experiment with NCI-H460 lung it was 99%; with HOP-92 NSCLC, 77.7%. Also, the growth is 84.6% in the experiment with A549/ATCC NSCLC; 101% in the experiment on 786-0 renal; 95.8% in the experiment on COLO 205 colon; 105% in the experiment on DU-145 prostate; 83% in the experiment on K-562 leukemia; 83.1% with MALME-3M melanoma. Besides, the growth in the experiment with MDA-MB-231 breast was 97.2%; with RXF 393 renal, 79.8%; in the experiment with SF-268 CNS it was 89.8%; in the experiment with SF-295 CNS, 97.4%; in the experiment on SF-539 CNS, 89.5%; in the experiment on UACC-257 melanoma it was 92.9%. The growth in the experiment on M14 melanoma was 96.8%.
As to `COc1ccc(-c2cnc(SCC(=O)Nc3ccc(-c4nc5ccccc5s4)cc3)n2-c2ccc(OC)cc2)cc1`, the growth in the experiment on NCI-H23 lung was 101%; in the experiment on NCI-H226 lung it was 105%; in the experiment on NCI-H322M lung it was 102%; in the experiment on HOP-62 NSCLC, 106%; in the experiment on NCI-H460 lung, 110%; in the experiment with HOP-92 NSCLC, 93.6%. The growth was 101% with A549/ATCC NSCLC; 102% in the experiment on 786-0 renal; 112% with COLO 205 colon; 120% with DU-145 prostate; 108% with K-562 leukemia; 129% in the experiment with MALME-3M melanoma. Also, the growth with MDA-MB-231 breast is 111%; with RXF 393 renal, 121%; in the experiment with SF-268 CNS, 100%; in the experiment on SF-295 CNS it was 113%; in the experiment with SF-539 CNS, 102%; in the experiment on UACC-257 melanoma it was 116%. Also, in the experiment on M14 melanoma, the growth was 112%.
Consider `COCCOCCOCCOCCOc1ccc2c(c1)C(=O)c1nc3ncccc3c(=O)n1-2`, for which the growth is -40.1% (active) with NCI-H23 lung; -49.3% (active) in the experiment on NCI-H226 lung; -88% (active) with NCI-H322M lung; -83% (active) in the experiment with HOP-62 NSCLC; -61.2% (active) in the experiment with NCI-H460 lung; -18.7% (active) with HOP-92 NSCLC. The growth was -77.4% (active) in the experiment with A549/ATCC NSCLC; -51.5% (active) with 786-0 renal; -85.9% (active) in the experiment on COLO 205 colon; -95.1% (active) with DU-145 prostate; -92% (active) in the experiment on K-562 leukemia; -96.2% (active) in the experiment on MALME-3M melanoma. Moreover, the growth in the experiment with MDA-MB-231 breast is 23.8%; with RXF 393 renal it was -72% (active); with SF-268 CNS, -19.2% (active); in the experiment with SF-295 CNS it was -97% (active); in the experiment on SF-539 CNS it was -89.6% (active); in the experiment with UACC-257 melanoma it was -83.9% (active). Further, the growth in the experiment with M14 melanoma was -90.4% (active).
`O=CN1N=C(c2ccc(Cl)cc2)CC1c1cccc(Nc2ccnc3cc(Cl)ccc23)c1` (configuration not stated): the growth with NCI-H23 lung is 11.6%; in the experiment with NCI-H226 lung it was 24.4%; in the experiment on NCI-H322M lung it was 42.4%; in the experiment on HOP-62 NSCLC, 8.16% (active); in the experiment on NCI-H460 lung it was 11.1%; in the experiment on HOP-92 NSCLC it was 21.5%. The growth in the experiment on A549/ATCC NSCLC was 20.9%; with 786-0 renal, 20.5%; in the experiment on COLO 205 colon, -26.9% (active); in the experiment with DU-145 prostate, 14%; in the experiment with K-562 leukemia it was 3.74% (active); in the experiment with MALME-3M melanoma, 8.98% (active). In addition, the growth with MDA-MB-231 breast was 30.6%; with RXF 393 renal, -0.443% (active); in the experiment on SF-268 CNS it was 36.7%; in the experiment with SF-295 CNS it was -10.4% (active); with SF-539 CNS it was -25.9% (active); with UACC-257 melanoma it was 12.1%. Also, in the experiment on M14 melanoma, the growth was 16.2%.
For `O=C1C(=O)/C(=C/c2ccccc2)CCCCCC/C1=C/c1ccccc1`, the growth was 42.3% with NCI-H23 lung; 101% with NCI-H226 lung; 94.5% in the experiment on NCI-H322M lung; 10.3% with HOP-62 NSCLC; 90.4% in the experiment on NCI-H460 lung; 90.3% with HOP-92 NSCLC. Also, the growth in the experiment on A549/ATCC NSCLC was 86.1%; in the experiment with 786-0 renal, 86.6%; in the experiment with COLO 205 colon it was 99.6%; with DU-145 prostate it was 64.6%; in the experiment with K-562 leukemia, 4.05% (active); in the experiment on MALME-3M melanoma it was 90.9%. Moreover, the growth in the experiment with MDA-MB-231 breast is 96.2%; with RXF 393 renal it was -11.6% (active); in the experiment on SF-268 CNS, 60.6%; with SF-295 CNS it was 76.5%; with SF-539 CNS, 103%; with UACC-257 melanoma it was 75.3%. Also, in the experiment on M14 melanoma, the growth was 50%.
On to `CC(C)N(Cc1ccccc1)c1c(S)ssc1=S`, for which the growth in the experiment on NCI-H23 lung was 22.8%; with NCI-H226 lung, 14.2%; in the experiment with NCI-H322M lung, 7.56% (active); in the experiment with HOP-62 NSCLC, 9.6% (active); with NCI-H460 lung it was 4.45% (active); in the experiment on HOP-92 NSCLC, -36.2% (active). For the same compound, the growth was 4.58% (active) in the experiment on A549/ATCC NSCLC; 10.6% in the experiment with 786-0 renal; -40.1% (active) in the experiment with COLO 205 colon; 10.7% in the experiment on DU-145 prostate; 15.1% in the experiment on K-562 leukemia; -4.76% (active) in the experiment on MALME-3M melanoma. Moreover, the growth was 2.92% (active) in the experiment on MDA-MB-231 breast; -17.4% (active) in the experiment with RXF 393 renal; 28.8% in the experiment on SF-268 CNS; -5.63% (active) in the experiment on SF-295 CNS; 2.54% (active) in the experiment with SF-539 CNS; 5.96% (active) in the experiment on UACC-257 melanoma. The growth in the experiment on M14 melanoma was 17.6%.
As for `Oc1c(Cl)cc(Oc2cc(Cl)c(O)c(CN3CCOCC3)c2)cc1CN1CCOCC1`, the growth was 99.6% in the experiment on NCI-H23 lung; 92.7% in the experiment on NCI-H226 lung; 96% in the experiment on NCI-H322M lung; 81.2% in the experiment on HOP-62 NSCLC; 93.4% in the experiment with NCI-H460 lung; 79% in the experiment with HOP-92 NSCLC. Besides, the growth is 78.7% in the experiment with A549/ATCC NSCLC; 105% with 786-0 renal; 105% in the experiment with COLO 205 colon; 101% with DU-145 prostate; 81.4% in the experiment with K-562 leukemia; 105% with MALME-3M melanoma. The growth in the experiment with MDA-MB-231 breast is 96.6%; with RXF 393 renal, 104%; in the experiment with SF-268 CNS it was 87.9%; in the experiment with SF-295 CNS, 99.4%; with SF-539 CNS, 98.2%; in the experiment with UACC-257 melanoma, 86.4%. For the same compound, in the experiment on M14 melanoma, the growth was 105%.
For the compound `CS(=O)(=O)N1CCN(Cc2cc3nc(-c4cccc5[nH]ncc45)nc(N4CCOCC4)c3s2)CC1` (tested in a mixture with another compound), the growth in the experiment on NCI-H23 lung is 23.4%; in the experiment on NCI-H226 lung, 8.7% (active); in the experiment on NCI-H322M lung, 3.39% (active); in the experiment with HOP-62 NSCLC, 23.6%; in the experiment on NCI-H460 lung, 21.7%; in the experiment on HOP-92 NSCLC, -37.6% (active). For the same compound, the growth in the experiment with A549/ATCC NSCLC was 4.32% (active); in the experiment with 786-0 renal, -10.5% (active); with COLO 205 colon, 8.18% (active); with DU-145 prostate, 21.3%; in the experiment on K-562 leukemia, 58.5%; in the experiment with MALME-3M melanoma, -15.2% (active). Besides, the growth in the experiment with MDA-MB-231 breast was 42.9%; with RXF 393 renal it was -34.2% (active); in the experiment on SF-268 CNS, 31.4%; with SF-295 CNS, 1.83% (active); in the experiment on SF-539 CNS, 3.67% (active); in the experiment with UACC-257 melanoma, 20%. The growth in the experiment with M14 melanoma was 25%.
